# From PubChem BioAssay AID2284377 (EPA ToxCast)
# Records with an inconclusive call do not appear. The source made the active and inactive calls. Rule for the calls: active = hit-call score of the fitted dose curve at least 0.9, where 1 is the maximum; inconclusive = response in the unintended direction; inactive = score below 0.9.
# Biological target: Estrogen receptor (Homo sapiens) (UniProt P03372)
# Assay: ERF_TW_NR_COA_hESR1: Eurofins (ERF) Nuclear Receptor (NR) Functional Coactivator Assay for human Estrogen Receptor alpha (ERa) Agonism
# Procedure: ERF_TW_NR_COA_hESR1 is a biochemical, single-readout assay that uses extracted gene-proteins in a cell-free assay. Measurements were taken 0.16 hours after chemical dosing in a 96-well plate. See ERalpha Human Estrogen NHR Functional Agonist Coactivator Assay, Panlabs.ERF_TW_NR_COA_hESR1 is an assay component calculated from the ERF_TW_NR_COA_hESR1 assay. It is designed to measure FRET using a type of binding reporter as detected by fluorescence intensity of estriol with fluorimetry technology.Data from the assay component ERF_TW_NR_COA_hESR1 was analyzed at the assay endpoint, ERF_TW_NR_COA_hESR1, in the positive analysis fitting direction relative to DMSO as the negative control and baseline of activity. Using a type of binding reporter, gain-of-signal activity can be used to understand changes in binding as they relate to gene ESR1. To generalize the intended target to other relatable targets, this assay endpoint is annotated to the nuclear receptor intended target family, where the subfamily is steroid.
# Test compound and/or vehicle is incubated with the 7 nM estrogen receptor alpha (ERalpha)-LBD and coactivator peptide for 10 minutes at RT. Determination of the amount of complex formed is read spectrofluorimetrically at 520 nm/490 nm. Test compound-induced increase fluorescence by 50 percent or more (>/=50%) relative to the 1 uM Estriol response indicates possible ERalpha receptor agonist activity.
# Sequence of Estrogen receptor (Homo sapiens) (P03372 whole entry, looked up): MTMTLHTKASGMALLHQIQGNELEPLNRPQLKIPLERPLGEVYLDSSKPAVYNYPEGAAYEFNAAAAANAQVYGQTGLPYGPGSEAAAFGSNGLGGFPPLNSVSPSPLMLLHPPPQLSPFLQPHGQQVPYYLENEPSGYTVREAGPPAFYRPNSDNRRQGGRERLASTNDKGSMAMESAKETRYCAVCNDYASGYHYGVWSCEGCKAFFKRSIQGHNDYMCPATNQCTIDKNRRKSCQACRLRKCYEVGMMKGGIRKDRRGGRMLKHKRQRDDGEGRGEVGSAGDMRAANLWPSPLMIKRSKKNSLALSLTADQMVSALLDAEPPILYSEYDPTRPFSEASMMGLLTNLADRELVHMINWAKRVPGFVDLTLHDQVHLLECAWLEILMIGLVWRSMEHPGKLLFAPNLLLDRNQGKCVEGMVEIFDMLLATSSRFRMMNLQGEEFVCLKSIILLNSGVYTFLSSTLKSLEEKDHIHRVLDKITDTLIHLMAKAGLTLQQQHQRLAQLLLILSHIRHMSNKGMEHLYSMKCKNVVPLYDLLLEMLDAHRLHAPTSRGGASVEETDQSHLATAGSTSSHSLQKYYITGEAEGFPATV
Compound,AC50,outcome
FC(F)(F)C(F)(F)C(F)(F)C(F)(F)C(F)(F)C(F)(F)I,4.11 µM (active),
FC(F)(I)C(F)(F)C(F)(F)C(F)(F)I,,inactive
OCCC(F)(F)C(F)(F)C(F)(F)C(F)(F)C(F)(F)C(F)(F)C(F)(F)C(F)(F)F,,inactive
OCCC(F)(F)C(F)(F)C(F)(F)C(F)(F)C(F)(F)C(F)(F)F,50.2 µM (active),
C=CC(=O)OCC(F)(F)C(F)(F)C(F)(F)C(F)(F)C(F)(F)C(F)(F)C(F)(F)C(F)F,37.5 µM (active),
NC(=O)C(F)(F)C(F)(F)C(F)(F)C(F)(F)C(F)(F)C(F)(F)C(F)(F)F,,inactive
OCC(F)(F)C(F)(F)C(F)(F)C(F)(F)C(F)(F)C(F)(F)C(F)(F)C(F)(F)CO,0.467 µM (active),
O=C(CC(=O)C(F)(F)C(F)(F)C(F)(F)F)c1cccs1,,inactive
OCC(F)(F)C(F)(F)C(F)(F)C(F)(F)C(F)(F)C(F)(F)CO,1.53 µM (active),
OCCCC(F)(F)C(F)(F)C(F)(F)C(F)(F)C(F)(F)C(F)(F)C(F)(F)F,43.3 µM (active),
FC(F)(I)C(F)(F)C(F)(F)C(F)(F)C(F)(F)C(F)(F)I,7.81 µM (active),
N=C(N)C(F)(F)C(F)(F)C(F)(F)C(F)(F)C(F)(F)C(F)(F)C(F)(F)F,,inactive
O=P(O)(O)OCCC(F)(F)C(F)(F)C(F)(F)C(F)(F)C(F)(F)C(F)(F)F,9.12 µM (active),
